Assay outcomes as filed in PubChem.
F508del corr = F508del CFTR correction, initial screen, CFBE line, single point | CFBE cells, YFP halide quenching; stimulated with forskolin plus potentiator P3; % fluorescence drop versus neutral controls | actives 0.36% (n = 350,000) | activity (quench increase), % at 7.58 µM;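 active = mean added fluorescence quench of at least 8% versus neutral control, with both replicates also reaching 8%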;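 note: cells transiently co-express mutant CFTR-F508del with the halide-sensitive YFP; corrector assay measuring rescue of mutant channel to the surface after 24 h compound exposure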
Glyco luc inh = increase of ERlucT glycosylation luciferase signal, primary screen, N-linked glycosylation inhibitor project, D54 ERlucT cells, luminescence, set 2; D54 ERlucT glycosylation luciferase reporter, 24 h; percent of 100 nM tunicamycin response; reporter increase, % at 12.5 µM; actives 0.23% (n = 360,000);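 active = mean luciferase reporter signal, scaled so untreated is 0 and the glycosylation-blocking control 100, at or above a set limit in every replicate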;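 note: luciferase carries N-glycosylation sites so blocking glycosylation raises the light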
RAD52 anneal inh = RAD52 DNA annealing inhibitors, primary screen, biochemical, FRET, single point, set 2; DNA repair protein RAD52 homolog (Homo sapiens), P43351; recombinant RAD52 DNA annealing, FRET fluorescence; inhibition, % at 18.7 µM; actives 0.46% (n = 360,000); AID 651710, 2012;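 active = every replicate showing at least 50% inhibition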
dFosB activator = activators of delta FosB homodimer, primary screen, biochemical, fluorescence polarization, TAMRA-CDK5 oligo, single point. actives 0.99% (n = 340,000). purified delta FosB; percent of positive-control signal above neutral wells. activation, % at 25 µM. AID 493131, 2011. Protein FosB (Mus musculus), P13346;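 active = mean activation above about 17%, with every replicate also reaching it, limit read from the data, passing the limit was not always enough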
PvdQ acylase = P. aeruginosa PvdQ acylase inhibitors, primary screen, biochemical, fluorescence, plate reader and imaging, single point. purified PvdQ acylase. inhibition, % at 10 µM. actives 0.063% (n = 340,000). AID 488965, 2010; in the data active = inhibition above about 30%, passing the limit was not always enough
RAD54 branch = inhibitors of human RAD54 branch migration, primary screen, biochemical, fluorescence, single point; DNA repair and recombination protein RAD54-like (Homo sapiens), Q92698; RAD54 Holliday junction branch migration, FAM/BHQ fluorescence; inhibition, % at 10.4 µM; actives 0.14% (n = 360,000); AID 602329, 2012;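 active = mean normalized replicate activity at least 40 and at least half of replicates scoring 40 or more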;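 note: inhibitors cause a drop in the FAM fluorescence signal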
Target sequence (Q92698 whole entry, looked up): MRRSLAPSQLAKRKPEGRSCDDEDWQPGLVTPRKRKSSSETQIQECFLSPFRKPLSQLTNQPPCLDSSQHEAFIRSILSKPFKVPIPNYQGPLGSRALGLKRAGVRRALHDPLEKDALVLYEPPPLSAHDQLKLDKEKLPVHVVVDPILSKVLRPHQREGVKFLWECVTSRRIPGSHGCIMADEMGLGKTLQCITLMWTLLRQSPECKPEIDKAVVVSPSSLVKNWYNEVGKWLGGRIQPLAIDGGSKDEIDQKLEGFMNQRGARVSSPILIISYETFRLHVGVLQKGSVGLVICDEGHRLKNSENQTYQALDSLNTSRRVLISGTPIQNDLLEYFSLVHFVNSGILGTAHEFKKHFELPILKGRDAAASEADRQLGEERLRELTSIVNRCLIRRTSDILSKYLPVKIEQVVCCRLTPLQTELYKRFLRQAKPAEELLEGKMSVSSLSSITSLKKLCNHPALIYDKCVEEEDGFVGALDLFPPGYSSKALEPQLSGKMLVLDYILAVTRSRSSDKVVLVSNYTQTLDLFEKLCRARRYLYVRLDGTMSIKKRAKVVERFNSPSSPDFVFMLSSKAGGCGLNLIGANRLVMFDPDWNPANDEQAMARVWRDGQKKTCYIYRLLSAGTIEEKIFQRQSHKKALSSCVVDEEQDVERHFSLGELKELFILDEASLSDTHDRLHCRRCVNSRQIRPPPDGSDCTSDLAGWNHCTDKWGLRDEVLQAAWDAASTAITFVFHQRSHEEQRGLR
A number is an active result; i = inactive; nt = no result given; ! = not confirmed by another sample. Rows were chosen to be rich in hits. Some 1.5% of all compounds tested hit in one or more screens of this group.

SMILES	F508del corr	Glyco luc inh	RAD52 anneal inh	dFosB activator	PvdQ acylase	RAD54 branch
Nc1[nH]nc2ncc3cc4ccccc4nc3c12	12	i	i	i	i	nt
Cc1ccc(-c2ccc3c(c2)O[C@H](CN(C)S(C)(=O)=O)[C@@H](C)CN([C@H](C)CO)S3(=O)=O)cc1	i	nt	i	nt	nt	i
O=Nc1ccc(O)c2ncccc12	15.7	i	i	i	i	nt
O=C(COC(=O)/C=C/c1ccccc1Cl)NC(=O)NCc1ccccc1	8.9	i	i	i	i	i
NNC(=O)c1ccc2nc(-c3ccc(Br)cc3)cn2c1	i	116	i	i	i	nt
CC1(C)Cc2c(sc(NC(=O)c3ccc(C(=O)c4ccccc4)cc3)c2C(N)=O)C(C)(C)N1	i	i	i	44	i	i
Cc1ccc(N=C2NC(=O)/C(=C\c3ccco3)S2)cc1	nt	i	nt	i	i	i
CCOc1ccccc1NC(=O)c1nnn(CC(=O)Nc2cc(C)cc(C)c2)c1N	i	i	i	26	i	i
O=C1c2ccccc2C(=O)c2c1cccc2N1CCCC1	8.0	i	i	i	i	i
COc1cccc(C(NC(C)=O)c2nc(-c3ccccc3C)cs2)c1 (stereo unspecified)	i	45	i	nt	nt	i
C[C@H](CO)N1C[C@H](C)[C@@H](CN(C)C(=O)c2cccc(F)c2)Oc2cc(-c3ccncc3)ccc2S1(=O)=O	nt	nt	i	nt	nt	i
Cc1ccc(NC(=O)c2ccc(NCCN)c([N+](=O)[O-])c2)cc1Cl	nt	i	i	39	i	nt
Cc1cccc(C2NC(=O)c3ccccc3N2)c1 (stereo unspecified)	i	i	i	i	i	nt
Cc1ccc(S(=O)(=O)NC2CCN(Cc3cccc(OCCO)c3)CC2)cc1	i	nt	51.5	nt	nt	i
CCOc1cccc(-c2c(C(=O)N/N=C/c3sccc3C)nnn2-c2nonc2N)c1	i	i	i	i	i	i
Clc1ccc2scc(CN3CCCCC3)c2c1	nt	i	nt	i	33.3	i
Cc1ccc(NC(=O)c2cc(S(=O)(=O)N(C)C)ccc2N2CCCC2)cc1S(=O)(=O)N(C)C	i	60.0	i	i	i	nt
COc1cccc(S(=O)(=O)N2C[C@@H]3N[C@H](C2)C3c2ccc(-c3ccccc3OC)cc2)c1 (stereo partly specified)	i	nt	55.8!	nt	nt	nt
CO/N=C/C(C#N)=C/c1ccc(OC)cc1	i	i	i	i	i	nt
O=C(Nc1ccccc1)Nc1ccc2c(c1)[C@@H]1C[C@@H](CC(=O)N3CCCCC3)O[C@@H](CO)[C@@H]1O2	i	nt	i	nt	nt	i
C[C@@H]1CN([C@@H](C)CO)C(=O)Cc2cc(NS(C)(=O)=O)ccc2O[C@@H]1CN(C)C(=O)NC1CCCCC1	i	nt	i	nt	nt	i
COc1cc(/C=C(\C#N)C(=O)NCC2CCCO2)ccc1OCC(=O)O (stereo unspecified)	i	i	i	i	i	i
Brc1ccc(-c2nnc(-c3ccco3)o2)cc1	nt	i	nt	i	90	nt
O=C(N/N=C/c1ccncc1)c1cccc(S(=O)(=O)N2CCCC2)c1	i	i	i	i	i	i
CC1(C)Cc2c(c(-c3ccco3)nc3sc4c(NCCCO)ncnc4c23)CO1	i	i	i	i	i	i
C[C@@H]1CCCCO[C@H](CN(C)S(=O)(=O)c2ccc(Cl)cc2)[C@H](C)CN([C@@H](C)CO)C(=O)c2cc(NC(=O)Nc3ccccc3)ccc2O1	i	nt	i	nt	nt	i
